# KB-V1 cytotox = qHTS assay for MDR1-selective chemotherapeutics: Primary screen using the drug-selected MDR subline cells KB-V1. KB-V1 MDR cells viability, CellTiter-Glo, 72 h. Potency, µM (series often up to 46.1 µM), actives largely listed as cytotoxic. 3.4% of 400,000 active; note: % is set by controls: 0 for no effect and ±100 for the full control effect; nearly all actives have a fitted effect of over 60% in size
#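 KB-V1 MDR subline cells in DMEM (phenol-red free, 10% FBS) exposed to compounds in qHTS concentration series for 72 h at 37 degrees C. Viability read by CellTiter-Glo luminescence; concentration-effect curves fitted after normalization and correction.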
# HT1080 IDH1KD tx = qHTS for induction of synthetic lethality in tumor cells producing 2HG: qHTS for the HT-1080-IDH1KD cell line; HT-1080 IDH1 knockdown viability, ATP luminescence, 48 h; Potency, µM (top dose mostly 46.1 µM), inactives show at the highest dose activity, negative = toxicity, hits mostly cytotoxic; 2% of 360,000 active;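 note: 0% = DMSO wells and -100% = cell-free medium wells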
#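 Assay cells: HT-1080 with IDH1 knockdown, 750 per well, RPMI/5% FBS. Exposure: 48 h at 37 °C following 2 h pre-incubation. Read: CellTiter-Glo luminescence; fitted concentration-response, curve class assigned.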
# SW480 rereplic = A quantitative high throughput screen for small molecules that induce DNA re-replication in SW480 colon adenocarcinoma cells. SW480 DNA re-replication, Hoechst DNA content imaging, 48 h. Potency, µM (series often up to 46.1 µM), for inactives: at the highest dose re-replication activation, usual class: activators. 1.8% of 340,000 active; note: % of control where 0% means no effect; nearly all actives have a fitted effect of over 55% in size
#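 Compounds, transferred as 23 nL by pin tool, were incubated with cells for 48 hr; DNA content per nucleus was then quantified by Hoechst staining and fluorescence plate imaging.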
# KB-3-1 tox = qHTS assay for MDR1-selective chemotherapeutics: Primary screen using the parental adenocarcinoma cell KB-3-1; KB-3-1 viability, CellTiter-Glo ATP luminescence, 72 h; Potency, µM (highest dose often 46.1 µM), actives largely listed as cytotoxic; 1.4% of 400,000 active; AID 1347075, 2019; note: % is set by controls: 0 for no effect and ±100 for the full control effect; nearly all actives have a fitted effect of over 60% in size
#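 Multi-concentration cytotoxicity screen in KB-3-1 cells grown in DMEM lacking phenol red with 10% FBS. After 72 h at 37 °C with compound, ATP-dependent luminescence was recorded.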
# MCF10A rereplic = A quantitative high throughput screen for small molecules that induce DNA re-replication in MCF 10a normal breast cells; Potency, µM (titrated, usually from 46.1 µM), for the others: at the highest dose activity, positive = re-replication, most hits filed as activators; MCF 10A DNA re-replication, Hoechst nuclear intensity, 48 h; 2.9% of 350,000 active; AID 624296, 2012; note: % of control where 0% means no effect; nearly all actives have a fitted effect of over 50% in size
# HT1080-NT tox = qHTS for induction of synthetic lethality in tumor cells producing 2HG: qHTS for the HT-1080-NT fibrosarcoma cell line. HT-1080-NT fibrosarcoma viability, CellTiter-Glo ATP luminescence, 48 h. Potency, µM (titrated, usually from 46.1 µM), for inactives: at the highest dose activity, negative = less viability, usual class: cytotoxic. 1.6% of 360,000 active. AID 686970, 2013;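 note: NT is the 2HG producing partner of a matched IDH1 knockdown line; 0% = DMSO-treated cells and -100% = media-only wells without cells; nearly all actives have a fitted effect of over 55% in size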
#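 Viability by CellTiter-Glo luminescence after 48 h compound exposure at 37C of HT-1080-NT cells (750/well, RPMI, 5% FBS). % activity scaled between DMSO wells and medium-only wells, then curve-fitted and categorized by curve class.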
# * marks the source's active call; other numbers are inactive results; i = inactive; ? = inconclusive; . = no result given; [ ] = another dose, or the depositor's remark. Shown are actives, neighbours in structure and some others; about 8% of the full set was active somewhere. Calls come from the whole dose curve; as a rule, active = well fitted curve in the direction sought with a large enough effect; inconclusive = small, poorly fitted or top-dose-only effect, or another doubt; inactive = no such curve, though single readings can be large; an effect the other way counts as inactive or inconclusive. Potency is the fitted concentration of half-maximal effect.
SMILES,KB-V1 cytotox,HT1080 IDH1KD tx,SW480 rereplic,KB-3-1 tox,MCF10A rereplic,HT1080-NT tox
CC12CCC(=O)C=C1CCC1C2CCC2(C)C(c3csc(N)n3)CCC12 (stereo not drawn),20.6µM*,?,?,?,16.4µM*,?
CCOC(=O)[C@H]1[C@H]2COc3ccc(Br)cc3[C@@H]2N2C(=O)c3ccc(C)cc3NC(=O)[C@@]12C,i,-14.2%,-1.9%,i,?,-11.2%
COc1cccc(/C=c2\s/c(=C\C(=O)C(C)(C)C)[nH]c2=O)c1,14.6µM*,-4.4%,?,?,?,-17.0%
Cc1ccc2[nH]c(C(=O)N/N=C/c3ccccc3O)c(C)c2c1,i,2.59µM*,24.0%,?,18.2%,?
Cn1c2c(c3cnc4cc(Cl)ccc4c31)CNCC2,i,.,.,i,.,.
CCOc1ccccc1C1C2=C(COC2=O)Nc2cc3c(cc21)OCO3 (stereo not drawn),3.66µM*,0.651µM*,0.92µM*,1.16µM*,?,1.16µM*
O=C(CSc1n[nH]c(=O)[nH]c1=O)N/N=C/c1ccccc1O,i,14.9%,1.5%,i,-1.3%,19.2%
CCN(CC)c1nc(C#N)nc(N2CCOCC2)n1,?,.,.,i,.,.
O=c1oc2ccccc2cc1-c1cn2cc(Cc3ccccc3F)sc2n1,i,.,.,?,.,.
Cc1nc(NS(=O)(=O)c2ccc(Cl)s2)c2c3c(sc2n1)CCCC3,11.6µM*,?,-10.7%,?,?,?
CCOc1ccc(CCNC(=O)c2sc3ncccc3c2-n2cccc2)cc1OCC,?,.,.,i,.,.
CC1=Nc2cc(C(=O)NCCN3CCOCC3)ccc2Sc2c(C)ccc(C)c21,18.4µM*,?,-9.8%,14.6µM*,?,?
COc1ccccc1CNC(=O)c1cn(C)c2ccc(S(=O)(=O)N(C)C3CCCCC3)cc2c1=O,i,.,.,i,.,.
Cc1ccc(S(=O)(=O)c2c(N)n(CCN3CCOCC3)c3nc4ccccc4nc23)cc1C,i,-2.9%,19.7%,i,?,-7.3%
CCOc1ccc(-c2nc(SCC(=O)NCCOC)c(-c3ccc(OC)c(OC)c3)[nH]2)cc1,i,.,.,i,.,.
Nc1nc2ncc(-c3ccsc3)c(N)n2n1,i,12.3%,3.66µM*,i,7.5%,1.9%
c1ccc2c(c1)CC/C2=N/Nc1nc2ccccc2[nH]1,?,?,?,i,23.1µM*,?
CCCCCn1c(=O)[nH]c2cc(C(=O)NCc3ccc(F)cc3)ccc2c1=O,i,.,.,i,.,.
CC1=C(C(=O)N2CCCCC2)C(c2cccc(Cl)c2)n2c(nc3ccccc32)N1 (stereo not drawn),i,.,.,i,.,.
Clc1ccc2nc(N3CCNCC3)nc(-c3ccccc3)c2c1,18.4µM*,19.6%,11.2µM*,?,?,-10.5%
C[n+]1cn(CC(O)COCc2ccccc2)c2ccccc21 (stereo not drawn),i,-6.1%,-1.7%,i,5.7%,-8.0%
Cc1cc(NC(=O)CCCN2C(=O)/C(=C/c3ccccc3Cl)SC2=S)no1,20.6µM*,-2.4%,?,?,7.9%,1.1%
O=C1CCC(C(=O)N2CCCC(C(=O)c3ccc4c5c(cccc35)CC4)C2)=NN1 (stereo not drawn),i,?,15.1%,14.6µM*,?,-15.5%
O=C1OC(c2ccccc2)(c2ccc(O)cc2)c2ccccc21 (stereo not drawn),i,?,-0.4%,i,?,20.6µM*
O=C(NCc1ccc(Cl)cc1)C1CCN(S(=O)(=O)c2ccc3c(c2)CCCN3C(=O)C2CCC2)CC1,i,.,.,?,.,.
SMILES,KB-V1 cytotox,HT1080 IDH1KD tx,SW480 rereplic,KB-3-1 tox,MCF10A rereplic,HT1080-NT tox
CCc1ccc(NC(=O)CN2C(C(=O)OC)=C(c3ccccc3)c3ccccc3S2(=O)=O)cc1,?,.,.,i,.,.
CCOc1cc(/C=N/NC(N)=S)cc(Br)c1OCc1ccccc1C,i,-14.4%,1.1%,i,?,-22.8%
Cc1ccc(-n2c(Cc3cccn3C)nnc2SCC(=O)NCc2ccc3c(c2)OCO3)cc1,14.6µM*,-2.0%,-2.0%,?,-7.8%,7.3%
COc1ccc2cc(C(=O)/C=C/c3cc(OC)c(OC)c(OC)c3)ccc2c1,i,?,20.6µM*,i,13µM*,?
Cc1ccc(C)c(S(=O)(=O)c2nnn3c2nc(NCc2ccc4c(c2)OCO4)c2sccc23)c1,i,.,.,i,.,.
COC(=O)c1ccc2c(=O)n(CCCCCC(=O)N3CCN(c4ccccc4)CC3)c(=O)[nH]c2c1,?,-6.9%,-3.2%,?,14.6µM*,4.0%
CCOC(=O)C1(Cc2cccc(Cl)c2)CCCN(C(=O)c2ccco2)C1 (stereo not drawn),i,-3.0%,28.8%,i,?,0.2%
COc1ccc(C(=O)N(C)Cc2cnn(Cc3ccccc3)c2)cc1S(=O)(=O)N1CCOCC1,i,5.8µM*,4.11µM*,5.8µM*,3.66µM*,5.8µM*
Cc1cc(C(=O)N/N=C/c2cc(Br)ccc2OC(=O)c2ccccc2)n[nH]1,i,8.2µM*,?,i,22.3%,?
Cc1c(C(=O)NCc2ccc([N+](=O)[O-])cc2)sc(=O)n1Cc1ccc2c(c1)OCO2,14.6µM*,-29.6%,.,i,.,?
Cc1nc2ccccc2c(=O)n1CCc1ccccc1,i,11.1%,-3.9%,i,14.0%,10.9%
CC(=O)C1(C)CCC2C3C=C(C)C4=CC(=O)CCC4(C)C3CCC21C (stereo not drawn),4.61µM*,7.1%,0.2%,?,16.4µM*,0.1%
CCc1ccccc1NC(=O)CSC1=Nc2ccccc2C2=NC(Cc3ccccc3)C(=O)N12 (stereo not drawn),?,.,.,i,.,.
COc1ccc(NC(=O)CSc2nnc(-c3ccccn3)n2-c2ccccc2)cc1OC,14.6µM*,-15.6%,-6.8%,i,-3.6%,-6.5%
CN(CCOc1ccc(Cl)cc1)Cc1cccc(S(=O)(=O)N(C)C)c1,7.31µM*,-12.2%,-3.8%,20.6µM*,?,-0.4%
Cc1ccc(-n2c(Cc3cccs3)nnc2SCC(=O)Nc2ccc(F)c(F)c2)cc1,i,11.2µM*,-1.7%,i,?,-11.2%[9.24 µM]
COC(=O)c1nn(-c2cccc(C)c2)c2nnc(Cc3ccccc3)c(=O)n12,i,11.7%,?,i,0.3%,10.7%
Cn1c(Oc2ccc(F)cc2)nc2c1c(=O)n(Cc1ccccc1Cl)c(=O)n2C,10.3µM*,.,.,?,.,.
CCOc1ccc(CC(=O)Nc2c(C(=O)c3ccccc3)oc3ccc(OC)cc23)cc1OCC,i,.,.,i,.,.
